Laboratory results taken from publication PMC7862700, “An all-to-all approach to the identification of sequence-specific readers for epigenetic DNA modifications on cytosine”.

Columns and labels:
Assay in all cases: DAPPL (digital affinity profiling via proximity ligation, sequencing); 10 mM Tris-HCl pH 7.5, 50 mM NaCl, 1 mM DTT, 4% glycerol, room temperature, 30 min; GST-TFs on glutathione beads, 16-mer random dsDNA library, 0.1% formaldehyde crosslink after washing; high values mean tight binding
FLI1 = biological target: T1, FLI1 (Homo sapiens, UniProt Q01543 1-452); settings: protein: recombinant; tags: N-terminal GST; dsDNA, one strand shown
T1 sequence: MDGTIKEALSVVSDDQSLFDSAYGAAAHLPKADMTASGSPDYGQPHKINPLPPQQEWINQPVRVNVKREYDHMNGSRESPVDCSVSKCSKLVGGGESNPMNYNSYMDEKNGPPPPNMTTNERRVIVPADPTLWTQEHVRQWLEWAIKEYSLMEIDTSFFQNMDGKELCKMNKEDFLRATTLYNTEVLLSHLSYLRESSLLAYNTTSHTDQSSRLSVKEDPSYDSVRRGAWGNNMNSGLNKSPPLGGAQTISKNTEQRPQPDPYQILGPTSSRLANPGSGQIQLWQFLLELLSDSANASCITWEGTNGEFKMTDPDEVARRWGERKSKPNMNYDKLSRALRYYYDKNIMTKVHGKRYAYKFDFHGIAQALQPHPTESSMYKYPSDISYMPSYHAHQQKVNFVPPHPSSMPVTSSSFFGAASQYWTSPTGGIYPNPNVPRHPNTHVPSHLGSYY
How it was run: (§1)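 GST fusions of human transcription factors were expressed in yeast and captured with glutathione beads. Once given DNA barcodes and pooled alongside a tag-only sample, they were incubated for 30 min at room temperature with 200 nmole of a random double-stranded 16-mer DNA library in Tris/NaCl/DTT/glycerol buffer, then washed, crosslinked (0.1% formaldehyde), proximity-ligated, PCR-amplified and sequenced on an Illumina NextSeq500. The binding signal of each hexamer is its read frequency for a factor divided by its frequency for the tag-only sample.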

ELK1 = biological target: T2, ELK1 (Homo sapiens, UniProt P19419 1-428); settings: protein: recombinant; tags: N-terminal GST; dsDNA, one strand shown
T2 sequence: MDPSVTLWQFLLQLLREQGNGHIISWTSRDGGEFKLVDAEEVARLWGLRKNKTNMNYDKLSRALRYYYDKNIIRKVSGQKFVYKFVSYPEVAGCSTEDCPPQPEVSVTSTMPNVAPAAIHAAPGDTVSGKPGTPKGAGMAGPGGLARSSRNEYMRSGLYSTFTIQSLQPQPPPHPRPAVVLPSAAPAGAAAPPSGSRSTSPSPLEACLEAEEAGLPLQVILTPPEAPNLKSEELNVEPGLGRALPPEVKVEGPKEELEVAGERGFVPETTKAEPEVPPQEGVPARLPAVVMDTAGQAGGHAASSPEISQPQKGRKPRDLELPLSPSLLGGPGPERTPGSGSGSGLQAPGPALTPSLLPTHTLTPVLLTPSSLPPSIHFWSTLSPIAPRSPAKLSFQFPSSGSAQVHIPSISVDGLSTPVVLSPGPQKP
How it was run: as §1

GABPA = biological target: T3, GABPA (Homo sapiens, UniProt Q06546 1-454); settings: protein: recombinant; tags: N-terminal GST; dsDNA, one strand shown
T3 sequence: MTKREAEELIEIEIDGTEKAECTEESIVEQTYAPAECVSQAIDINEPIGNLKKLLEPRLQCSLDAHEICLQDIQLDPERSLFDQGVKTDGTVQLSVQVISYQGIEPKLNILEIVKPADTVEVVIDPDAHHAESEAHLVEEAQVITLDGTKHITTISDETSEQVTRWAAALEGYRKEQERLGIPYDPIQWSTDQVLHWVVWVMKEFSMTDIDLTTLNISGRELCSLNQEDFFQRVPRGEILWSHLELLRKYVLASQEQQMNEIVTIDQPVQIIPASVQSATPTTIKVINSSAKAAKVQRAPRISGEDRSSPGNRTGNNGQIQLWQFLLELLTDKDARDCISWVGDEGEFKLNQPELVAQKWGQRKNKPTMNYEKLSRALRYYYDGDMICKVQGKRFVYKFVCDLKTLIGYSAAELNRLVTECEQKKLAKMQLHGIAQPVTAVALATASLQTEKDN
How it was run: as §1

ERG = biological target: T4, ERG (Homo sapiens, UniProt P11308 1-479); settings: protein: recombinant; tags: N-terminal GST; dsDNA, one strand shown
T4 sequence: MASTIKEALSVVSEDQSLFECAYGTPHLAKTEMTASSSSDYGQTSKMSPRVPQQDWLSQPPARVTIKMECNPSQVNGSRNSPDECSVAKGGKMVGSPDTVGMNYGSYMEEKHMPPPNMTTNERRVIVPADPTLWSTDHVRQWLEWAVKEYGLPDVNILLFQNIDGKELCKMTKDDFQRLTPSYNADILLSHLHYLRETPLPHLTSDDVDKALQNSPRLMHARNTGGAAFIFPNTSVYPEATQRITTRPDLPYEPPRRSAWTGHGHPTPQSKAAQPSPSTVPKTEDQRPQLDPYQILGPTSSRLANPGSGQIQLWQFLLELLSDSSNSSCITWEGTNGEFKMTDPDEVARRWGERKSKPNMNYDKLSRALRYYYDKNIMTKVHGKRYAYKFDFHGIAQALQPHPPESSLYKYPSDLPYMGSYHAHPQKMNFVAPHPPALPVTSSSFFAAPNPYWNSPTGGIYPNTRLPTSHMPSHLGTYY
How it was run: as §1

ELF1 = ELF1 (Homo sapiens, UniProt P32519 1-619); settings: protein: recombinant; tags: N-terminal GST; dsDNA, one strand shown
How it was run: as §1

EHF = biological target: T5, EHF (Homo sapiens, UniProt Q9NZC4 1-300); settings: protein: recombinant; tags: N-terminal GST; dsDNA, one strand shown
T5 sequence: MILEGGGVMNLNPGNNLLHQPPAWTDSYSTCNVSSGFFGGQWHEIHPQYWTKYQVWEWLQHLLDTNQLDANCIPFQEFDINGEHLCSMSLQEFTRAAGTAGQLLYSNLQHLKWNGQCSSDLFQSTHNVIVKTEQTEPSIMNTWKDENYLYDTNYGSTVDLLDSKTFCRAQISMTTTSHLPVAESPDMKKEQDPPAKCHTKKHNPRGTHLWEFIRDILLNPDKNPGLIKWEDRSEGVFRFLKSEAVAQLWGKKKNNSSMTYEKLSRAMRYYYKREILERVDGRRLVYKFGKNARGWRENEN
How it was run: as §1

SPI1 = SPI1 (Homo sapiens, UniProt P17947 1-270); settings: protein: recombinant; tags: N-terminal GST; dsDNA, one strand shown
How it was run: as §1

SPIB = SPIB (Homo sapiens, UniProt Q01892 1-262); settings: protein: recombinant; tags: N-terminal GST; dsDNA, one strand shown
How it was run: as §1

ELK3 = biological target: T6, ELK3 (Homo sapiens, UniProt P41970 1-407); settings: protein: recombinant; tags: N-terminal GST; dsDNA, one strand shown
T6 sequence: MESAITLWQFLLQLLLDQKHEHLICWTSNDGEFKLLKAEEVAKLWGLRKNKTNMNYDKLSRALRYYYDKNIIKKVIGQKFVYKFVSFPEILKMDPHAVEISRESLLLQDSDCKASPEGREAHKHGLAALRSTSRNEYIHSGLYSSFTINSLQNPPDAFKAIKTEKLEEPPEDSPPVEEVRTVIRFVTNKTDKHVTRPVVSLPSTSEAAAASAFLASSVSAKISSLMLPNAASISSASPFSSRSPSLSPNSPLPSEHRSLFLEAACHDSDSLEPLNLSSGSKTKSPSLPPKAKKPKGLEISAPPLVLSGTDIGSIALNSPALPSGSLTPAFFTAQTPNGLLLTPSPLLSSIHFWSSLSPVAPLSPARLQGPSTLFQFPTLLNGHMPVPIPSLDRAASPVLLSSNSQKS
How it was run: as §1

FEV = biological target: T7, FEV (Homo sapiens, UniProt Q99581 1-238); settings: protein: recombinant; tags: N-terminal GST; dsDNA, one strand shown
T7 sequence: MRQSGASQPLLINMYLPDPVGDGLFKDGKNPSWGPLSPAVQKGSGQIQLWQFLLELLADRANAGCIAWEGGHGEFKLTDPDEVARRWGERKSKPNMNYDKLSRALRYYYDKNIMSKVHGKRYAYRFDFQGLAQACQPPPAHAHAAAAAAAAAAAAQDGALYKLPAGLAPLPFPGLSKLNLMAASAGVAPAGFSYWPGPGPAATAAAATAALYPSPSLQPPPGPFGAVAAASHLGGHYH
How it was run: as §1

ETV5 = ETV5 (Homo sapiens, UniProt P41161 1-510); settings: protein: recombinant; tags: N-terminal GST; dsDNA, one strand shown
How it was run: as §1

HSF1 = HSF1 (Homo sapiens, UniProt Q00613 1-529); settings: protein: recombinant; tags: N-terminal GST; chain copies: 3; dsDNA, one strand shown
How it was run: as §1

SPIC = biological target: T8, SPIC (Homo sapiens, UniProt Q8N5J4 1-248); settings: protein: recombinant; tags: N-terminal GST; dsDNA, one strand shown
T8 sequence: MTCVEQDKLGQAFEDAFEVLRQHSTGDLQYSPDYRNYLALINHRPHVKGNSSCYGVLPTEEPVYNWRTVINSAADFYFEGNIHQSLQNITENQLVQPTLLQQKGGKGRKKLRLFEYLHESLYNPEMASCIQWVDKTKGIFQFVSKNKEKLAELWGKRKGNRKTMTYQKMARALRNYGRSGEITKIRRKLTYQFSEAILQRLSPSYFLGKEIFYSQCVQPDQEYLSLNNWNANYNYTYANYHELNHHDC
How it was run: as §1

ELF4 = ELF4 (Homo sapiens, UniProt Q99607 1-663); settings: protein: recombinant; tags: N-terminal GST; dsDNA, one strand shown
How it was run: as §1

ELK4 = biological target: T9, ELK4 (Homo sapiens, UniProt P28324-2 1-405); settings: protein: recombinant; tags: N-terminal GST; dsDNA, one strand shown
T9 sequence: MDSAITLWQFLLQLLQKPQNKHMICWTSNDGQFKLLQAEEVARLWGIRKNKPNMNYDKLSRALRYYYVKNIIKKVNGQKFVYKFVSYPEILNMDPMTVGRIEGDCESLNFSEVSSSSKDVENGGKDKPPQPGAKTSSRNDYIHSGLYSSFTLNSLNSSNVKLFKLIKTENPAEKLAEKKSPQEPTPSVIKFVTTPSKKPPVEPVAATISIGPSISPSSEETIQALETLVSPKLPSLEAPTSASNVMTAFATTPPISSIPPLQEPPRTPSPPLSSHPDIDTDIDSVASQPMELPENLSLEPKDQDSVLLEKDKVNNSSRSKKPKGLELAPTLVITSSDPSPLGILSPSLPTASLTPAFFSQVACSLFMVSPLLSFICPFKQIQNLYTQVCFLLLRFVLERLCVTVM
How it was run: as §1

ETV2 = biological target: T10, ETV2 (Homo sapiens, UniProt O00321 1-342); settings: protein: recombinant; tags: N-terminal GST; dsDNA, one strand shown
T10 sequence: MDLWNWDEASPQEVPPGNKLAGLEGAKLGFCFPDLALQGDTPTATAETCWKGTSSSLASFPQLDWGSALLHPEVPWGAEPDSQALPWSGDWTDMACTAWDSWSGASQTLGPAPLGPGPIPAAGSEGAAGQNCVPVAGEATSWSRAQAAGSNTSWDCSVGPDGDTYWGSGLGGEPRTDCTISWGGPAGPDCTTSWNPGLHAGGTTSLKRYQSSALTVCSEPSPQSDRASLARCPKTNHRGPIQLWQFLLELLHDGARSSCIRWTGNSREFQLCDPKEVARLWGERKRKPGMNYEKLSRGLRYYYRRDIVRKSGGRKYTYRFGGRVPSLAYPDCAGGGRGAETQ
How it was run: as §1

ELF3 = biological target: T11, ELF3 (Homo sapiens, UniProt P78545 1-371); settings: protein: recombinant; tags: N-terminal GST; dsDNA, one strand shown
T11 sequence: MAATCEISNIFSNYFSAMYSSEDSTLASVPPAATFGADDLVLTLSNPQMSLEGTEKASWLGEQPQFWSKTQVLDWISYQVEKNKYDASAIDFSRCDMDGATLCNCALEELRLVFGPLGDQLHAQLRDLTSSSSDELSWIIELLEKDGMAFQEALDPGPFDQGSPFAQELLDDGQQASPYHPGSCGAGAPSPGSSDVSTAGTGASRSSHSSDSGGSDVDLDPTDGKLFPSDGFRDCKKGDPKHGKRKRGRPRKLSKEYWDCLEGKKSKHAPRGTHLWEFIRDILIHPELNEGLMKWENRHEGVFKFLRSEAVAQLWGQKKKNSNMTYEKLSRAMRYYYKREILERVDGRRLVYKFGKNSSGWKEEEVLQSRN
How it was run: as §1

CRX = CRX (Homo sapiens, UniProt O43186 1-299); settings: protein: recombinant; tags: N-terminal GST; dsDNA, one strand shown
How it was run: as §1

ETV1 = ETV1 (Homo sapiens, UniProt P50549 1-477); settings: protein: recombinant; tags: N-terminal GST; dsDNA, one strand shown
How it was run: as §1

ELF4, sequence (Q99607 whole entry): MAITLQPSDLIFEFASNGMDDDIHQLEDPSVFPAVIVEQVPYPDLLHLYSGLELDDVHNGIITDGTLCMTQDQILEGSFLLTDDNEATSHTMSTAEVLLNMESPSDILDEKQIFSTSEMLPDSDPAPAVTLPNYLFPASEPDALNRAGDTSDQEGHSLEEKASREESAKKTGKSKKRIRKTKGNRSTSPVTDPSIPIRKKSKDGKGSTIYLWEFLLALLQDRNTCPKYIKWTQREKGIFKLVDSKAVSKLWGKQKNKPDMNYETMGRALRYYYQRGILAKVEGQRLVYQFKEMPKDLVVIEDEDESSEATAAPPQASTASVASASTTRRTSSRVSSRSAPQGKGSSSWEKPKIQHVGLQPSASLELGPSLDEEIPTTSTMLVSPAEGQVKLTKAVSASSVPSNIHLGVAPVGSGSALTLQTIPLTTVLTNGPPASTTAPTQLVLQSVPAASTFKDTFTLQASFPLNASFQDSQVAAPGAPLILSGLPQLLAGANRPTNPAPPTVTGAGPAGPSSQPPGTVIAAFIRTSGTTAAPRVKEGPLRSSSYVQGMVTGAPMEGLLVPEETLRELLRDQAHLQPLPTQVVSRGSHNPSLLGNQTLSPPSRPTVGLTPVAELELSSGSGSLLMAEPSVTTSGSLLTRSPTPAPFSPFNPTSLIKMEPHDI
ELF1, sequence (P32519 whole entry): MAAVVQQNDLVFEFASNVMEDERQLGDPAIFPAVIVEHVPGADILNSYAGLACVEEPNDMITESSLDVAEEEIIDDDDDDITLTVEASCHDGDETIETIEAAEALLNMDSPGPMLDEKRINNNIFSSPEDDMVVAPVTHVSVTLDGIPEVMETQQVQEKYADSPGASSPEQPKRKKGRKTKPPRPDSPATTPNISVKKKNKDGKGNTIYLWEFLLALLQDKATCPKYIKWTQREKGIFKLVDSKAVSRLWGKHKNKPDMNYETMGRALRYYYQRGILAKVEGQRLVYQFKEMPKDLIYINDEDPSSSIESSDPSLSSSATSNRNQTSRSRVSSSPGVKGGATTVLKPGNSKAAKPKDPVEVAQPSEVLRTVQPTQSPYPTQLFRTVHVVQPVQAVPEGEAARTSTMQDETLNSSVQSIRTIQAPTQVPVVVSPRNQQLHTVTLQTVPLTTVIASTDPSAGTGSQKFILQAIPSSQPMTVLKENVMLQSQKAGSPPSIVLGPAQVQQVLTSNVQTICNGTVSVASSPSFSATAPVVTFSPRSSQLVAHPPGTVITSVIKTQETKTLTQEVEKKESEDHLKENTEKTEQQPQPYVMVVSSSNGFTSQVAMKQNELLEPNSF
CRX, sequence (O43186 whole entry): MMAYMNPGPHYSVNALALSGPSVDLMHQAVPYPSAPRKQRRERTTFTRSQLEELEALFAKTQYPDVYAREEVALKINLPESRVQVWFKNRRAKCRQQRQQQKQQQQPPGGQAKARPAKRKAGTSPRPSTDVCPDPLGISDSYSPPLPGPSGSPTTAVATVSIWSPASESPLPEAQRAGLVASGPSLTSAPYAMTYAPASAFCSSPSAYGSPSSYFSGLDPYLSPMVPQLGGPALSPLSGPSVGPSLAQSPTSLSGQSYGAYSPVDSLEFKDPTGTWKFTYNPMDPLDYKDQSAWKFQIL
ETV1, sequence (P50549 whole entry): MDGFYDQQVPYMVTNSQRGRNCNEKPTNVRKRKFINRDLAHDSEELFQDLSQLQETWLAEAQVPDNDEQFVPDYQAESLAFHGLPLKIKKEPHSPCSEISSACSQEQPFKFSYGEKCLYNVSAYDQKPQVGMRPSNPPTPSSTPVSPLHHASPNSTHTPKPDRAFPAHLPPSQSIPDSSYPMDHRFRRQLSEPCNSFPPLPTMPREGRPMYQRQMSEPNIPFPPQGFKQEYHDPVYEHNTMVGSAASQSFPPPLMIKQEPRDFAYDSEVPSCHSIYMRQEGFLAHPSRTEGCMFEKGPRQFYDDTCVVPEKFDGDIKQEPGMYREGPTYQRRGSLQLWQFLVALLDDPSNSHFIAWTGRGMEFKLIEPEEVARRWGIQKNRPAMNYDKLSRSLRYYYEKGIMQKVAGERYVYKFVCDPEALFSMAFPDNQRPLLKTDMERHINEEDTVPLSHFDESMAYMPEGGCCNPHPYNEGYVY
SPIB, sequence (Q01892 whole entry): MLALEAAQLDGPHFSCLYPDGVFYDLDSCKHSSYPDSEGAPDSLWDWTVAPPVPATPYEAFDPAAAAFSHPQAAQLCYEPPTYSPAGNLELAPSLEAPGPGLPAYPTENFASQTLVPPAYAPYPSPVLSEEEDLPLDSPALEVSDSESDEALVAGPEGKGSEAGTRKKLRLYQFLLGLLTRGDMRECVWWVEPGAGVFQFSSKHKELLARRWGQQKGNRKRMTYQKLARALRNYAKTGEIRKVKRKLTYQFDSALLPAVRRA
ETV5, sequence (P41161 whole entry): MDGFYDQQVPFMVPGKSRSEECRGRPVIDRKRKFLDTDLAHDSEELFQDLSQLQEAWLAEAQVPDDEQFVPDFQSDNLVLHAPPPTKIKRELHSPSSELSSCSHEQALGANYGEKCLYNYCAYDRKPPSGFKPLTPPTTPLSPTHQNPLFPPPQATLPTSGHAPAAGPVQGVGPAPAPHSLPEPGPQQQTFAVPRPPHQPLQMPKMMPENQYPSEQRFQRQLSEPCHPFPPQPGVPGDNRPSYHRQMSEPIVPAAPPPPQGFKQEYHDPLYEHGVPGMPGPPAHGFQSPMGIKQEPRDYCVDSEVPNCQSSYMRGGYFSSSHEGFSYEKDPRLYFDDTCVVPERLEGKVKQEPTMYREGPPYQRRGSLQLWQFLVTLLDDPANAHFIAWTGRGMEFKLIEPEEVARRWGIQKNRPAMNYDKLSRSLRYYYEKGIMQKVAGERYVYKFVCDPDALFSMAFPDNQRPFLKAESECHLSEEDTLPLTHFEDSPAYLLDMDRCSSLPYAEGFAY
HSF1, sequence (Q00613 whole entry): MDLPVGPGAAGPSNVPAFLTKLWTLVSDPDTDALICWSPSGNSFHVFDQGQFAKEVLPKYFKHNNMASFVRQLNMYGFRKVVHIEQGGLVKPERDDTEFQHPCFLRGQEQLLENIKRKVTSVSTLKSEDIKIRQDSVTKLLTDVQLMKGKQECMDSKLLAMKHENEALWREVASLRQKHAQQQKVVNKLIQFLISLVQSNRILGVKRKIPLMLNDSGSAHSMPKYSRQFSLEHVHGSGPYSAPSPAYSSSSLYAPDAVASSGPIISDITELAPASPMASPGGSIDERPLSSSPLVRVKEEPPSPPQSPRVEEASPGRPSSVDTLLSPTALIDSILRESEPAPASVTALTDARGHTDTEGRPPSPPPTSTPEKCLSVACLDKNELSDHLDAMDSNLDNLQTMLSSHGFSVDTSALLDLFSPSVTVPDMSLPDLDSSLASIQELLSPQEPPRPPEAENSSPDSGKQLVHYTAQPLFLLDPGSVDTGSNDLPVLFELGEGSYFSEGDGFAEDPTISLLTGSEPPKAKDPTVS

## TTCTCA
FLI1
  binding signal: 1.36 fold enrichment (6-mer frequency, TF over GST control)
ELK1
  binding signal: 1.31 fold enrichment (6-mer frequency, TF over GST control)
GABPA
  binding signal: 1.33 fold enrichment (6-mer frequency, TF over GST control)
ERG
  binding signal: 1.26 fold enrichment (6-mer frequency, TF over GST control)
ELF1
  binding signal: 1.29 fold enrichment (6-mer frequency, TF over GST control)
EHF
  binding signal: 1.19 fold enrichment (6-mer frequency, TF over GST control)
SPI1
  binding signal: 1.32 fold enrichment (6-mer frequency, TF over GST control)
SPIB
  binding signal: 1.31 fold enrichment (6-mer frequency, TF over GST control)
ELK3
  binding signal: 1.27 fold enrichment (6-mer frequency, TF over GST control)
FEV
  binding signal: 1.3 fold enrichment (6-mer frequency, TF over GST control)
ETV5
  binding signal: 1.33 fold enrichment (6-mer frequency, TF over GST control)
HSF1
  binding signal: 1.65 fold enrichment (6-mer frequency, TF over GST control)
SPIC
  binding signal: 1.5 fold enrichment (6-mer frequency, TF over GST control)
ELF4
  binding signal: 1.27 fold enrichment (6-mer frequency, TF over GST control)
ELK4
  binding signal: 1.34 fold enrichment (6-mer frequency, TF over GST control)
ETV2
  binding signal: 1.32 fold enrichment (6-mer frequency, TF over GST control)
ELF3
  binding signal: 1.39 fold enrichment (6-mer frequency, TF over GST control)
CRX
  binding signal: 1.34 fold enrichment (6-mer frequency, TF over GST control)
ETV1
  binding signal: 1.35 fold enrichment (6-mer frequency, TF over GST control)
